SMILES strings stand for the structures. Values joined by “and” are separate entries in the source; they are usually repeats but may differ in a detail not shown here. Identical values can stand only once. Results filed as inconclusive are left out. Where a call stands in place of a potency, no number is given. Active and inactive are the calls of the source. The call rests on the fitted dose curve; in most records, active means well fitted cell-killing curve with a large enough effect; inconclusive means small, poorly fitted or top-dose-only effect, or effect the other way; inactive means flat fitted curve, though single readings scatter.

The nature of one test: qHTS assay for cell viability of HEK293 cells (AID 743288). Further: nearly all actives have a fitted effect of over 50% in size. The note with it: ATP luminescence (CellTiter-Glo), 18 h; max response: hits give low values. In a few lines:
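Steps: plate 2,000 parental HEK293 cells per well; incubate ≥5 h, 37 C; add compounds in DMSO; incubate 18 h, 37 C; add CellTiter-Glo; wait 30 min at room temperature; read luminescence.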
(In general: Quantitative high-throughput screening tests each substance at several concentrations.)
As for `Nc1cc(-c2ccncc2)c[nH]c1=O`, the max response is -3.39% (inactive).

On to `c1ccc2sc(SSc3nc4ccccc4s3)nc2c1`, for which the max response is -16% (inactive) and 1.48% (inactive).

In the case of `O=C(OCc1ccccc1)c1ccccc1`, the max response is -7.64% (inactive).

As for `CC1(C)S[C@@H]2[C@H](NC(=O)[C@H](N)c3ccccc3)C(=O)N2[C@H]1C(=O)O`, the max response is 1.44% (inactive).

In the case of `CCCOC(=O)c1ccc(O)cc1`, the max response is -5.57% (inactive) and 0.165% (inactive) and 2.13% (inactive).

Turning to `CC(C)OC(=O)c1cc(C(=O)OC(C)C)cc([N+](=O)[O-])c1`, the max response is -14.7% (inactive).

A short description of a further test: qHTS assay for cell viability of the p53RE-bla HCT-116 cell line (AID 743292). Further: nearly all actives have a fitted effect of over 55% in size. To be noted: p53RE-bla HCT-116 viability, ATP luminescence, 16 h; series mostly up to 95 µM. In a few lines: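 Readout: CellTiter-Glo luminescence after 30 min RT. Treatment: compounds in DMSO, 16 h, 37 C. Cells: CellSensor p53RE-bla HCT-116, 4,000/well, preincubated 5 h.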
For `Nc1cc(-c2ccncc2)c[nH]c1=O`, the Potency entry is “inactive”.

On to `c1ccc2sc(SSc3nc4ccccc4s3)nc2c1`, for which the Potency entry is “inactive”.

Take `O=C(OCc1ccccc1)c1ccccc1`: the Potency result was “inactive”.

For the compound `CC1(C)S[C@@H]2[C@H](NC(=O)[C@H](N)c3ccccc3)C(=O)N2[C@H]1C(=O)O`, the Potency entry is “inactive”.

With `CCCOC(=O)c1ccc(O)cc1`, the Potency result was “inactive”.

As to `CC(C)OC(=O)c1cc(C(=O)OC(C)C)cc([N+](=O)[O-])c1`, the Potency entry was “inactive”.
